About 2,000 (36%) of roughly 5,500 compounds were called active. Inconclusive results (about 18%) are left out. Cut-off read from the data, not from the text of the source: active = normalized growth mostly below about 0.91 (no sharp cut-off); inconclusive = no clear call, values can overlap the other calls; inactive = mostly above about 0.92. The list shows a part of the results.
Assay: chemical genetic growth profiling, strain panel (AID 1159580);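 note: tested at 20 µM; growth read once vehicle control cultures reached saturation at 30 °C; 1 = growth at the plate median or of vehicle wells; lower values mean less growth of the strain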
Details: growth OD

Measured: normalized growth

O=C(O)c1nc2cc(Cl)c(Cl)cc2[nH]c1=O
inactive: S. cerevisiae deletion strains, locus YJR075W, strain HOC1, hits give low values 1.07 | S. cerevisiae deletion strains, locus YKL009W, strain mrt4, hits give low values 0.949 | S. cerevisiae deletion strains, locus YKL068W, hits give low values 0.981 | S. cerevisiae deletion strains, locus YKL085W, strain MDH1 (second series), hits give low values 1.02 | S. cerevisiae deletion strains, locus YKL085W, strain MDH1, hits give low values 1.02 | S. cerevisiae deletion strains, locus YKL160W, strain elf1, hits give low values 0.996 | S. cerevisiae deletion strains, locus YKL190W, strain CNB1, hits give low values 0.996 | S. cerevisiae deletion strains, locus YKR001C, strain vps1, hits give low values 0.983 | S. cerevisiae deletion strains, locus YKR026C, strain gcn3, hits give low values 1.02 | S. cerevisiae deletion strains, locus YKR091W, strain srl3, hits give low values 1.01 | S. cerevisiae deletion strains, locus YLL001W, strain dnm1, hits give low values 1.01 | S. cerevisiae deletion strains, locus YLL026W, hits give low values 1.01 | S. cerevisiae deletion strains, locus YLL041C, strain sdh2, hits give low values 1.01 | S. cerevisiae deletion strains, locus YLR027C, strain aat2, hits give low values 1.01 | S. cerevisiae deletion strains, locus YLR039C, strain RIC1, hits give low values 1.01 | S. cerevisiae deletion strains, locus YLR058C, strain SHM2, hits give low values 1 | S. cerevisiae deletion strains, locus YLR102C, strain apc9, hits give low values 0.987 | S. cerevisiae deletion strains, locus YLR113W, strain HOG1, hits give low values 0.987 | S. cerevisiae deletion strains, locus YLR221C, strain rsa3, hits give low values 1 | S. cerevisiae deletion strains, locus YLR258W, strain gsy2, hits give low values 1.02 | S. cerevisiae deletion strains, locus YLR262C, strain YPT6 (second series), hits give low values 1.02 | S. cerevisiae deletion strains, locus YLR262C, strain YPT6, hits give low values 0.981 | S. cerevisiae deletion strains, locus YLR268W, strain sec22, hits give low values 1 | S. cerevisiae deletion strains, locus YLR320W, strain mms22, hits give low values 1.02 | S. cerevisiae deletion strains, locus YLR330W, strain CHS5, hits give low values 0.994 | S. cerevisiae deletion strains, locus YLR342W, strain FKS1 (second series), hits give low values 1.02 | S. cerevisiae deletion strains, locus YLR342W, strain FKS1, hits give low values 1.03 | S. cerevisiae deletion strains, locus YLR357W, strain rsc2, hits give low values 1.01 | S. cerevisiae deletion strains, locus YLR370C, strain arc18, hits give low values 1.03 | S. cerevisiae deletion strains, locus YLR371W, strain rom2, hits give low values 0.968 | S. cerevisiae deletion strains, locus YLR384C, strain iki3, hits give low values 1 | S. cerevisiae deletion strains, locus YLR418C, strain cdc73, hits give low values 1.05 | S. cerevisiae deletion strains, locus YML016C, strain PPZ1, hits give low values 0.995 | S. cerevisiae deletion strains, locus YML032C, strain rad52, hits give low values 0.977 | S. cerevisiae deletion strains, locus YML120C, strain ndi1, hits give low values 1 | S. cerevisiae deletion strains, locus YML124C, strain tub3, hits give low values 0.993 | S. cerevisiae deletion strains, locus YMR058W, strain fet3, hits give low values 1.02 | S. cerevisiae deletion strains, locus YMR078C, strain ctf18, hits give low values 0.99 | S. cerevisiae deletion strains, locus YMR125W, strain sto1, hits give low values 1.02 | S. cerevisiae deletion strains, locus YMR129W, hits give low values 1 | S. cerevisiae deletion strains, locus YMR205C, strain PFK2, hits give low values 1.04 | S. cerevisiae deletion strains, locus YMR223W, strain ubp8, hits give low values 0.996 | S. cerevisiae deletion strains, locus YMR231W, strain pep5, hits give low values 1.02 | S. cerevisiae deletion strains, locus YMR263W, strain SAP30, hits give low values 1.02 | S. cerevisiae deletion strains, locus YMR307W, strain GAS1, hits give low values 1.04 | S. cerevisiae deletion strains, locus YNL067W, strain RPL9B, hits give low values 0.948 | S. cerevisiae deletion strains, locus YNL071W, strain lat1, hits give low values 1.01 | S. cerevisiae deletion strains, locus YNL128W, strain TEP1, hits give low values 1.04 | S. cerevisiae deletion strains, locus YNL153C, strain GIM3, hits give low values 1.03 | S. cerevisiae deletion strains, locus YNL183C, strain NPR1, hits give low values 0.933 | S. cerevisiae deletion strains, locus YNL209W, strain ssb2, hits give low values 1.01 | S. cerevisiae deletion strains, locus YNL233W, strain BNI4, hits give low values 1.03 | S. cerevisiae deletion strains, locus YNL248C, strain rpa49, hits give low values 0.984 | S. cerevisiae deletion strains, locus YNL250W, strain rad50, hits give low values 0.988 | S. cerevisiae deletion strains, locus YNL271C, strain bni1, hits give low values 0.991 | S. cerevisiae deletion strains, locus YNL298W, strain CLA4, hits give low values 0.993 | S. cerevisiae deletion strains, locus YNL307C, strain MCK1, hits give low values 1.01 | S. cerevisiae deletion strains, locus YNL322C, strain KRE1 (second series), hits give low values 1.01 | S. cerevisiae deletion strains, locus YNL322C, strain KRE1, hits give low values 0.998 | S. cerevisiae deletion strains, locus YNR049C, strain mso1, hits give low values 1.01 | S. cerevisiae deletion strains, locus YNR052C, strain pop2, hits give low values 0.982 | S. cerevisiae deletion strains, locus YOL006C, strain TOP1, hits give low values 1.09 | S. cerevisiae deletion strains, locus YOL012C, strain htz1 0.84 | S. cerevisiae deletion strains, locus YOL147C, strain pex11, hits give low values 0.998 | S. cerevisiae deletion strains, locus YOR001W, strain rrp6, hits give low values 0.994 | S. cerevisiae deletion strains, locus YOR061W, strain CKA2, hits give low values 1 | S. cerevisiae deletion strains, locus YOR069W, strain VPS5, hits give low values 0.997 | S. cerevisiae deletion strains, locus YOR070C, strain gyp1, hits give low values 1.01 | S. cerevisiae deletion strains, locus YOR080W, strain dia2, hits give low values 1.02 | S. cerevisiae deletion strains, locus YOR083W, strain WHI5, hits give low values 0.981 | S. cerevisiae deletion strains, locus YOR106W, strain vam3, hits give low values 0.994 | S. cerevisiae deletion strains, locus YOR136W, strain idh2, hits give low values 0.992 | S. cerevisiae deletion strains, locus YOR144C, strain elg1, hits give low values 0.993 | S. cerevisiae deletion strains, locus YOR184W, strain ser1, hits give low values 0.988 | S. cerevisiae deletion strains, locus YOR231W, strain MKK1, hits give low values 1.01 | S. cerevisiae deletion strains, locus YOR265W, strain rbl2, hits give low values 0.999 | S. cerevisiae deletion strains, locus YOR270C, strain vph1, hits give low values 1.05 | S. cerevisiae deletion strains, locus YOR290C, strain snf2, hits give low values 1 | S. cerevisiae deletion strains, locus YOR316C, strain cot1, hits give low values 0.987 | S. cerevisiae deletion strains, locus YPL051W, strain arl3, hits give low values 0.989 | S. cerevisiae deletion strains, locus YPL055C, strain LGE1, hits give low values 0.981 | S. cerevisiae deletion strains, locus YPL078C, strain atp4, hits give low values 1 | S. cerevisiae deletion strains, locus YPL106C, strain sse1, hits give low values 1.02 | S. cerevisiae deletion strains, locus YPL240C, strain hsp82, hits give low values 1 | S. cerevisiae deletion strains, locus YPL241C, strain CIN2, hits give low values 0.992 | S. cerevisiae deletion strains, locus YPL256C, strain CLN2, hits give low values 0.994 | S. cerevisiae deletion strains, locus YPR119W, strain clb2, hits give low values 0.996 | S. cerevisiae deletion strains, locus YPR141C, strain kar3, hits give low values 0.99 | S. cerevisiae deletion strains, locus YPR163C, strain tif3, hits give low values 0.992 | S. cerevisiae deletion strains, locus YPR167C, strain met16, hits give low values 0.996 | S. cerevisiae deletion strains, strain wtn01, hits give low values 1.01 | S. cerevisiae strains, strain wild type, hits give low values 1.01

Reference: PubChem BioAssay AID1159580 (chemical genetic matrix, 2015)
